# Test results reported in PubChem BioAssay (EPA / NIEHS).
# Results filed as inconclusive are left out. Calls of active or inactive are those of the source. Rule for the calls: active = hit-call score of the fitted dose curve at least 0.9, where 1 is the maximum; inconclusive = response in the unintended direction; inactive = score below 0.9.
# Key:
# [1] = biological target: human Colony Stimulating Factor 1 Receptor (CSF1R), CSF1R (gene 1436) (UniProt P07333); assay: NVS_ENZ_hCSF1R: NovaScreen (NVS) Enzymatic Assay for human Colony Stimulating Factor 1 Receptor (CSF1R) (AID 2283150)
# Summary of the method: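 Cell-free recombinant human CSF1R kinase with fluorescent substrate, product separated by electrophoretic mobility shift; read 1 h after dosing. Primary screen at 25 uM in duplicate, actives then in concentration-response up to 50 uM, relative to DMSO.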
# [2] = biological target: human Ephrin type-A Receptor 1 (EphA1), EPHA1 (gene 2041) (UniProt P21709); assay: NVS_ENZ_hEphA1: NovaScreen (NVS) Enzymatic Assay for human Ephrin type-A Receptor 1 (EphA1) (AID 2283158);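 note: activity is signal loss versus DMSO meaning EphA1 kinase inhibition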
# Summary of the method: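 Recombinant kinase, fluorescent substrate, mobility-shift separation, fluorescence read at 1 h. Single-point duplicates at 25 uM; hits (e.g., ≥30% inhibition) run singleton concentration-response, max 50 uM. DMSO = negative control/baseline.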
# [3] = biological target: human FYN Proto-Oncogene, Src family Tyrosine Kinase (Fyn), FYN (gene 2534) (UniProt P06241); assay: NVS_ENZ_hFyn: NovaScreen (NVS) Enzymatic Assay for human FYN Proto-Oncogene, Src family Tyrosine Kinase (Fyn) (AID 2283161)
# Summary of the method: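 Recombinant enzyme with fluorescent substrate, product separated by electrophoretic mobility shift; read 1 h after dosing. Duplicate 25 uM single-point screen, actives retested in concentration series; loss of signal vs DMSO.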
# [4] = biological target: Histone deacetylase 3 (Homo sapiens) (UniProt O15379); assay: NVS_ENZ_hHDAC3: NovaScreen (NVS) Enzymatic Assay for human Histone Deacetylase 3 (HDAC3) (AID 2283163)
# Summary of the method: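 Recombinant human HDAC3 with fluorescent substrate, 1 h after dosing; product separated from substrate by electrophoretic mobility shift and read by fluorescence. Primary screen at 25 uM in duplicate; actives (e.g. ≥30% inhibition) retested in concentration-response up to 50 uM.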
# [5] = biological target: Glycogen synthase kinase-3 beta (Homo sapiens) (UniProt P49841); assay: NVS_ENZ_hGSK3b: NovaScreen (NVS) Enzymatic Assay for human Glycogen Synthase Kinase-3 beta (GSK3b) (AID 2283165)
# Summary of the method: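 Recombinant enzyme with specific fluorescent substrate, 1 h, product separated by electrophoretic mobility shift. Primary duplicate screen at 25 uM; actives (e.g. 30% inhibition) followed in singleton concentration-response to 50 uM. Signal loss fitted versus DMSO.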
# [6] = biological target: human Insulin Receptor (InsR), INSR (gene 3643) (UniProt P06213); assay: NVS_ENZ_hInsR: NovaScreen (NVS) Enzymatic Assay for human Insulin Receptor (InsR) (AID 2283168)
# Summary of the method: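 Fluorescent substrate phosphorylation by recombinant kinase, product resolved by electrophoretic mobility shift, read 1 h after dosing. Screened in duplicate at 25 uM; hits (e.g., 30% inhibition) run in concentration-response to 50 uM; DMSO as baseline.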
# [7] = biological target: human Janus Kinase 2 (Jak2), JAK2 (gene 3717) (UniProt O60674); assay: NVS_ENZ_hJak2: NovaScreen (NVS) Enzymatic Assay for human Janus Kinase 2 (Jak2) (AID 2283169)
# Summary of the method: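 Cell-free recombinant human JAK2 enzyme activity assay, fluorescence/electrophoretic mobility shift read 1 h after dosing. Screened in duplicate at 25 uM, then concentration-response up to 50 uM; activity as signal loss relative to DMSO.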
# [8] = biological target: human LYN Proto-Oncogene, Src family Tyrosine Kinase (LynA), LYN (gene 4067) (UniProt P07948); assay: NVS_ENZ_hLynA: NovaScreen (NVS) Enzymatic Assay for human LYN Proto-Oncogene, Src family Tyrosine Kinase (LynA) (AID 2283173)
# Summary of the method: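 Recombinant kinase with fluorescent substrate; product separated from substrate by electrophoretic mobility shift and read 1 h after dosing. Duplicate screen at 25 uM, then concentration-response up to 50 uM; activity scored as signal loss against DMSO.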
# [9] = biological target: human Mitogen- and Stress-activated Protein Kinase-1 (Msk1), RPS6KA5 (gene 9252) (UniProt O75582); assay: NVS_ENZ_hMsk1: NovaScreen (NVS) Enzymatic Assay for human Mitogen- and Stress-activated Protein Kinase-1 (Msk1) (AID 2283187)
# Summary of the method: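 Recombinant kinase with fluorescent substrate; product separated by electrophoretic mobility shift, read 1 h after dosing. Screened in duplicate at 25 uM; hits (e.g. ≥30% inhibition) tested in concentration–response up to 50 uM. DMSO baseline.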
# [10] = biological target: human Ephrin type-B Receptor 1 (EphB1), EPHB1 (gene 2047) (UniProt P54762); assay: NVS_ENZ_hEphB1: NovaScreen (NVS) Enzymatic Assay for human Ephrin type-B Receptor 1 (EphB1) (AID 2283154)
# Summary of the method: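 Cell-free kinase assay with recombinant enzyme, fluorescent substrate and electrophoretic mobility-shift separation of substrate and product; read 1 h after dosing. Single-concentration duplicate screen at 25 uM; loss of signal versus DMSO baseline.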
# [11] = biological target: human MAP Kinase-Activated Protein Kinase 2 (MAPKAPK2), MAPKAPK2 (gene 9261) (UniProt P49137); assay: NVS_ENZ_hMAPKAPK2: NovaScreen (NVS) Enzymatic Assay for human MAP Kinase-Activated Protein Kinase 2 (MAPKAPK2) (AID 2283178)
# Summary of the method: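 Cell-free recombinant human MAPKAPK2 activity measured by fluorescence with electrophoretic mobility shift separation of substrate and product, 1 hr after dosing. Loss of signal versus DMSO; primary screen at 25 uM, concentration-response up to 50 uM.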
# [12] = biological target: human Dual Specificity Protein Phosphatase 3 (DUSP3), DUSP3 (gene 1845) (UniProt P51452); assay: NVS_ENZ_hDUSP3: NovaScreen (NVS) Enzymatic Assay for human Dual Specificity Protein Phosphatase 3 (DUSP3) (AID 2283152);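 note: phosphatase activity of recombinant human DUSP3 on a fluorogenic substrate without cells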
# Summary of the method: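 Cell-free assay with recombinant human DUSP3 and fluorogenic substrate, read by fluorescence intensity. Primary screen ran duplicate at 25 uM; actives followed up in concentration series; loss of signal versus DMSO scored.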
# [13] = biological target: human Matrix Metalloproteinase-7 (MMP7), MMP7 (gene 4316) (UniProt P09237); assay: NVS_ENZ_hMMP7: NovaScreen (NVS) Enzymatic Assay for human Matrix Metalloproteinase-7 (MMP7) (AID 2283183)
# Summary of the method: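 Cell-free fluorescence enzymatic assay read 1 h after compound addition, activity loss analyzed against DMSO. Primary duplicate testing at 25 uM; compounds meeting threshold rerun in singleton concentration-response up to 50 uM.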
# [14] = biological target: human Matrix Metalloproteinase-3 (MMP3), MMP3 (gene 4314) (UniProt P08254); assay: NVS_ENZ_hMMP3: NovaScreen (NVS) Enzymatic Assay for human Matrix Metalloproteinase-3 (MMP3) (AID 2283185)
# Summary of the method: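 Cell-free recombinant human MMP3 activity, fluorescence intensity read 1 h after dosing. Primary screen duplicate at 25 uM, actives retested in concentration series; loss of signal vs DMSO baseline.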
# [15] = biological target: Collagenase 3 (Homo sapiens) (UniProt P45452); assay: NVS_ENZ_hMMP13: NovaScreen (NVS) Enzymatic Assay for human Matrix Metalloproteinase-13 (MMP13) (AID 2283182)
# Summary of the method: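 Recombinant MMP13 cleaving fluorescent substrate, cell-free, measured 1 h after dosing. Primary duplicate screen at 25 uM; actives tested in concentration-response up to 50 uM; loss of signal relative to DMSO.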
# [16] = biological target: human Esterase Plasma (ES), BCHE (gene 590) (UniProt P06276); assay: NVS_ENZ_hES: NovaScreen (NVS) Enzymatic Assay for human Esterase Plasma (ES) (AID 2283157)
# Summary of the method: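 Esterase from human plasma, cell-free, colorimetric absorbance read 0.25 h after dosing. Screened at 25 uM in duplicate, with threshold-passing chemicals run in concentration-response up to 50 uM; loss of signal fitted versus DMSO.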
# [17] = biological target: human Elastase, ELANE (gene 1991) (UniProt P08246); assay: NVS_ENZ_hElastase: NovaScreen (NVS) Enzymatic Assay for human Elastase (AID 2283153)
# Summary of the method: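 Cell-free elastase from human neutrophils, 1.5 h after dosing, activity read by absorbance. Primary screen in duplicate at 25 uM; hits (e.g., 30% inhibition) rerun in singleton concentration-response up to 50 uM, fitted versus DMSO.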
# [18] = biological target: Mitogen-activated protein kinase 3 (Homo sapiens) (UniProt P27361); assay: NVS_ENZ_hMAPK3: NovaScreen (NVS) Enzymatic Assay for human Mitogen-Activated Protein Kinase 3 (MAPK 3) (AID 2283177)
# Summary of the method: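 Cell-free enzymatic assay with recombinant protein and specific substrate; fluorescence and electrophoretic mobility shift read-out 1 h after dosing. Primary screen duplicate at 25 uM; actives then run in concentration-response up to 50 uM, loss of signal versus DMSO.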
# [19] = biological target: human c-Jun N-terminal Kinases (JNK2), MAPK9 (gene 5601) (UniProt P45984); assay: NVS_ENZ_hJNK2: NovaScreen (NVS) Enzymatic Assay for human c-Jun N-terminal Kinases (JNK2) (AID 2283171)
# Summary of the method: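 Cell-free recombinant human JNK2 activity assay; fluorescent substrate and product separated by electrophoretic mobility shift, read 1 h after dosing. Primary duplicate screen at 25 uM; actives run in concentration-response up to 50 uM, relative to DMSO.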
# [20] = biological target: human Matrix Metalloproteinase-2 (MMP2), MMP2 (gene 4313) (UniProt P08253); assay: NVS_ENZ_hMMP2: NovaScreen (NVS) Enzymatic Assay for human Matrix Metalloproteinase-2 (MMP2) (AID 2283184)
# Summary of the method: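 Cell-free recombinant MMP2 activity with a fluorescent substrate, read 1 h after dosing. Primary screen in duplicate at 25 uM; actives then run in concentration series; loss of signal fitted versus DMSO.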
# human Elastase, ELANE (gene 1991), sequence (P08246 whole entry, looked up): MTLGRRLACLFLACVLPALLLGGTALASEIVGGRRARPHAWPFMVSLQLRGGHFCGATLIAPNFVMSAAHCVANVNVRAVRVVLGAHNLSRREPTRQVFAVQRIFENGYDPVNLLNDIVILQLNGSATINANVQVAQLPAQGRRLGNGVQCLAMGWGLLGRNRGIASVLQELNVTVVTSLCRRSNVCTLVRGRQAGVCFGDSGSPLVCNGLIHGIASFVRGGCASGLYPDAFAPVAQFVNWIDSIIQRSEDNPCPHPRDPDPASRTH
# human Colony Stimulating Factor 1 Receptor (CSF1R), CSF1R (gene 1436), sequence (P07333 whole entry, looked up): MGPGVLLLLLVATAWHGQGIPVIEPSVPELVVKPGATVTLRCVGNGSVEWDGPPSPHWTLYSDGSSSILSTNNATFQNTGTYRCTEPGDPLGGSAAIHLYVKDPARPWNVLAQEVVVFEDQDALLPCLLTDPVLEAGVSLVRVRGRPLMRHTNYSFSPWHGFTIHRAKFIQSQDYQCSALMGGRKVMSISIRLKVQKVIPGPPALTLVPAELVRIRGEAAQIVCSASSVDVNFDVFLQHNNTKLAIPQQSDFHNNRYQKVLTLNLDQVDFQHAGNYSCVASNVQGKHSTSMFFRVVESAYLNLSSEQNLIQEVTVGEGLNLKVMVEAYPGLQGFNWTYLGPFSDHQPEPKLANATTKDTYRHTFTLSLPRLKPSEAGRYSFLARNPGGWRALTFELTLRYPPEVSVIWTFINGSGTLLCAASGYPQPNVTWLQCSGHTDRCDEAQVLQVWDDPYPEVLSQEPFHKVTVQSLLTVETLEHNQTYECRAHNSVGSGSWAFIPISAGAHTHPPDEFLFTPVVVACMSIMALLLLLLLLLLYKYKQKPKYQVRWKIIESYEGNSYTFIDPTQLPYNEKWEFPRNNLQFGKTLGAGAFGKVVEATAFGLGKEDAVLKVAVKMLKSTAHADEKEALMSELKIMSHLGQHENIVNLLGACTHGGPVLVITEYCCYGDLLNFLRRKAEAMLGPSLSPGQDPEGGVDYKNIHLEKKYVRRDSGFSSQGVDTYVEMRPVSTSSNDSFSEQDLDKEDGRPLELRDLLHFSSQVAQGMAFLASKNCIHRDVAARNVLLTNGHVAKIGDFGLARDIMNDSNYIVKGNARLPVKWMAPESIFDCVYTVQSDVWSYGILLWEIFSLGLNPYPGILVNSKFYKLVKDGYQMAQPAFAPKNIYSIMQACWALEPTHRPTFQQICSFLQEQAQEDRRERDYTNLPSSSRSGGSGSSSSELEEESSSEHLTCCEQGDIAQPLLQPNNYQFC
# Histone deacetylase 3 (Homo sapiens), sequence (O15379 whole entry, looked up): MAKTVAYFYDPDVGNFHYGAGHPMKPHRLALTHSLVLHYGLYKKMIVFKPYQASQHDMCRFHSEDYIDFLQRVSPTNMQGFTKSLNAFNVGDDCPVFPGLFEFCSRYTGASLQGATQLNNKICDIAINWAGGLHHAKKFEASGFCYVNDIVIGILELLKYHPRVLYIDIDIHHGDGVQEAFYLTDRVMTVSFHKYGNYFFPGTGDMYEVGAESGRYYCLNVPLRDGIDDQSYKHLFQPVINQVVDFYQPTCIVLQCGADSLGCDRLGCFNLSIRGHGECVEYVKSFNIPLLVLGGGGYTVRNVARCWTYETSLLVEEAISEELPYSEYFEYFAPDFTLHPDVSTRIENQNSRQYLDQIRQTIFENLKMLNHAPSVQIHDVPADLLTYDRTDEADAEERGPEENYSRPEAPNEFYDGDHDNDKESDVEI
# human Ephrin type-A Receptor 1 (EphA1), EPHA1 (gene 2041), sequence (P21709 whole entry, looked up): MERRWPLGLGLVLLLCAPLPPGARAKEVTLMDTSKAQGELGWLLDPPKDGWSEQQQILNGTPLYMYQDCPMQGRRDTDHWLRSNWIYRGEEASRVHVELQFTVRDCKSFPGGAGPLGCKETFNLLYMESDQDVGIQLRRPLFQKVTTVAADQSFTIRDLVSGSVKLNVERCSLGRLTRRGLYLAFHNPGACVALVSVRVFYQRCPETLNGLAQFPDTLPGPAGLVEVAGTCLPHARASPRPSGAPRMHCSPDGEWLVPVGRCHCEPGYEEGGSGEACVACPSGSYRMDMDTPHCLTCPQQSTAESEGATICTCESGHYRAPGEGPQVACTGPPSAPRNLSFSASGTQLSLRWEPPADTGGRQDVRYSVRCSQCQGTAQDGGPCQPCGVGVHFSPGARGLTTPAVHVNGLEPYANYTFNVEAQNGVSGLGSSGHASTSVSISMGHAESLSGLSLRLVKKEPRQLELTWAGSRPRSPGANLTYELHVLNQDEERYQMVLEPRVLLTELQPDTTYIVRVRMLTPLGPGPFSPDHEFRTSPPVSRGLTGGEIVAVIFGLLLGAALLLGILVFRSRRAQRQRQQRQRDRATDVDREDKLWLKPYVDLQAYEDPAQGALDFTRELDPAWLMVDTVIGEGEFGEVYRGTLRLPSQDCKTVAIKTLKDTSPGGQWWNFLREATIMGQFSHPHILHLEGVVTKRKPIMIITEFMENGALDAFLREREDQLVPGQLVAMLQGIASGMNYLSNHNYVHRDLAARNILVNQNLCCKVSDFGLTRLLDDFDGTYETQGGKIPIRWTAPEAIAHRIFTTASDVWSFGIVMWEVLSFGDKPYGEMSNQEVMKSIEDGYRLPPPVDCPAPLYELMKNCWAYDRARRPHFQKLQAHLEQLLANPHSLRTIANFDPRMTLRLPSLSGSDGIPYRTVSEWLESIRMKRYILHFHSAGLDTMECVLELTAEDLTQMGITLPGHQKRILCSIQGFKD
# human Janus Kinase 2 (Jak2), JAK2 (gene 3717), sequence (O60674 whole entry, looked up): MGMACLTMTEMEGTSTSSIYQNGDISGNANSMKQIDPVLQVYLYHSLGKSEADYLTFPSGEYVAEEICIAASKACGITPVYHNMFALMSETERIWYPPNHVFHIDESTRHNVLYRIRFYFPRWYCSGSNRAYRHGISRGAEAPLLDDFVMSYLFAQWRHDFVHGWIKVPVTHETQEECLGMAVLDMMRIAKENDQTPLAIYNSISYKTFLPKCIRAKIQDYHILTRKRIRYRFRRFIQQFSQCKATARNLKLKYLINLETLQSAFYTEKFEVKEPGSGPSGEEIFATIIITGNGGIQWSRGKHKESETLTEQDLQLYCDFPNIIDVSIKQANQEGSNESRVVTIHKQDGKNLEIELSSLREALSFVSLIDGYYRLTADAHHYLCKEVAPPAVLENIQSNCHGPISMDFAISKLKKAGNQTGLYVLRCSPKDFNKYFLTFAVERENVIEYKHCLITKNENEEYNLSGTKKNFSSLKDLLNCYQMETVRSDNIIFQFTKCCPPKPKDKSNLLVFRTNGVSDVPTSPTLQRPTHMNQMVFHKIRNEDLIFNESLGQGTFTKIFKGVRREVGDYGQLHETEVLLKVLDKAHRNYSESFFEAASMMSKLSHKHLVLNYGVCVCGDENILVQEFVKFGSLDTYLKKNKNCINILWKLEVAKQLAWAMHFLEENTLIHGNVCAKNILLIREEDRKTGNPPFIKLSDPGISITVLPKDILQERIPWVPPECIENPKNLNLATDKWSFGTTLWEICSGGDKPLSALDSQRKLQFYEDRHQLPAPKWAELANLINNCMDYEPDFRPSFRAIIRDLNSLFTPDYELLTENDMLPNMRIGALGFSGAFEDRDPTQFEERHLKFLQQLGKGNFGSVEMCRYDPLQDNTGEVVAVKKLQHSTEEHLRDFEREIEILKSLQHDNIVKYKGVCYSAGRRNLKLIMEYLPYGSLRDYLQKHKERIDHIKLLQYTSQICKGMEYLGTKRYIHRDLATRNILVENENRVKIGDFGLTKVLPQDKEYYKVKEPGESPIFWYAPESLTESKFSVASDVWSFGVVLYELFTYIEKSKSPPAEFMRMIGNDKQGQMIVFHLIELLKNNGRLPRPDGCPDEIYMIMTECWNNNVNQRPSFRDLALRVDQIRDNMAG
# human LYN Proto-Oncogene, Src family Tyrosine Kinase (LynA), LYN (gene 4067), sequence (P07948 whole entry, looked up): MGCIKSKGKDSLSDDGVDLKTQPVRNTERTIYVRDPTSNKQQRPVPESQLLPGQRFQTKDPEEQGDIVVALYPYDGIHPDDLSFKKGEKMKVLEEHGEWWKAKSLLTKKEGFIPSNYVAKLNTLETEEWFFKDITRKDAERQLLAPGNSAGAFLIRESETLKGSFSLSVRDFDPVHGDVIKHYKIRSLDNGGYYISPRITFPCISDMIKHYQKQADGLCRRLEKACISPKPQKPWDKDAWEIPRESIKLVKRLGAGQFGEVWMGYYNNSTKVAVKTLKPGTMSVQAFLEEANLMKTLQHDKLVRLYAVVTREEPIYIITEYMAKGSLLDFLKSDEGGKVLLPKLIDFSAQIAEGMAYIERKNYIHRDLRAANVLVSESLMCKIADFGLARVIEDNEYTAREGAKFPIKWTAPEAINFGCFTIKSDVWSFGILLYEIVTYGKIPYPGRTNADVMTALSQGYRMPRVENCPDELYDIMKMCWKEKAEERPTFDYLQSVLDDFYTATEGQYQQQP
# human MAP Kinase-Activated Protein Kinase 2 (MAPKAPK2), MAPKAPK2 (gene 9261), sequence (P49137 whole entry, looked up): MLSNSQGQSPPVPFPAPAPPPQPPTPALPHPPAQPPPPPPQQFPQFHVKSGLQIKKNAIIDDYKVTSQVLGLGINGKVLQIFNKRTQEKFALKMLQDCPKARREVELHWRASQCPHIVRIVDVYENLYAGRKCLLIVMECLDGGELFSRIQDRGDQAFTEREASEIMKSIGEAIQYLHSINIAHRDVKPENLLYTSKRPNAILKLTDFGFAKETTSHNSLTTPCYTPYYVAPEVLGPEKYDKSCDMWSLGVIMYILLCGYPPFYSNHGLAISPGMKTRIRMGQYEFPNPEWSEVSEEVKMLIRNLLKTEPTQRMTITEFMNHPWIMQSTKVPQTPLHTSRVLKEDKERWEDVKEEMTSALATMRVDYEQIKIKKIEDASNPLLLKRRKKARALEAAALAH
# human Dual Specificity Protein Phosphatase 3 (DUSP3), DUSP3 (gene 1845), sequence (P51452 whole entry, looked up): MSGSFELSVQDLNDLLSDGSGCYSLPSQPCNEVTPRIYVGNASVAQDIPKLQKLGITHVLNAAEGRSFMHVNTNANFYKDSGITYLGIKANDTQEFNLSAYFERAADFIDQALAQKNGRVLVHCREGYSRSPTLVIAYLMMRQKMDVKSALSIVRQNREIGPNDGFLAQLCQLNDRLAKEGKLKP
structure (smiles),measurement,setting,value
O=C(c1ccc(O)cc1O)c1ccc(O)cc1O,AC50,[1],11.6 µM (active)
same,AC50,[2],25 µM (active)
same,AC50,[3],15.1 µM (active)
same,outcome,[4],inactive
same,AC50,[5],25 µM (active)
same,AC50,[6],19.3 µM (active)
same,AC50,[7],21 µM (active)
same,outcome,[8],inactive
same,AC50,[9],24.1 µM (active)
COC(=O)c1ccccc1C(=O)O,outcome,[8],inactive
O=C(c1ccccc1)C1CCCCC1,outcome,[2],inactive
N#CSCSc1nc2ccccc2s1,outcome,[10],inactive
same,outcome,[2],inactive
same,AC50,[4],20 µM (active)
same,outcome,[8],inactive
same,outcome,[11],inactive
C[C@]12CC[C@@H]3c4ccc(O)cc4C[C@@H](CCCCCCCCCS(=O)CCCC(F)(F)C(F)(F)F)[C@H]3[C@@H]1CC[C@@H]2O (some centres not stated),outcome,[12],inactive
same,outcome,[2],inactive
same,outcome,[13],inactive
same,outcome,[14],inactive
CCOC(=O)[C@H](C)Oc1ccc(Oc2nc3ccc(Cl)cc3o2)cc1,AC50,[1],3.18 µM (active)
same,outcome,[15],inactive
CCOC(=O)C(C)Oc1ccc(Oc2nc3ccc(Cl)cc3o2)cc1 (configuration not stated),outcome,[10],inactive
same,outcome,[16],inactive
same,outcome,[15],inactive
N[C@@H](Cc1cc(I)c(Oc2ccc(O)c(I)c2)c(I)c1)C(=O)O,AC50,[12],6.35 µM (active)
same,outcome,[17],inactive
same,outcome,[2],inactive
same,AC50,[7],5.49 µM (active)
same,outcome,[11],inactive
same,AC50,[15],5.14 µM (active)
O=C(Nc1ccc([N+](=O)[O-])cc1Cl)c1cc(Cl)ccc1O,outcome,[18],inactive
same,outcome,[11],inactive
COC(=O)c1cccc(C)c1S(=O)(=O)NC(=O)Nc1nc(OCC(F)(F)F)nc(N(C)C)n1,outcome,[17],inactive
COC(=O)c1ccc(CNS(C)(=O)=O)cc1S(=O)(=O)NC(=O)Nc1nc(OC)cc(OC)n1,outcome,[4],inactive
CC(C)CCCCCCc1ccc(O)cc1,outcome,[3],inactive
same,outcome,[4],inactive
same,outcome,[5],inactive
same,outcome,[19],inactive
same,outcome,[18],inactive
same,outcome,[11],inactive
same,outcome,[9],inactive
CCCCOC(=O)[C@@H](C)Oc1ccc(Oc2ccc(C(F)(F)F)cn2)cc1,outcome,[12],inactive
same,outcome,[13],inactive
same,outcome,[14],inactive
C#CCOC(=O)[C@@H](C)Oc1ccc(Oc2ncc(Cl)cc2F)cc1,outcome,[12],inactive
same,outcome,[17],inactive
CCOC(=O)NCCOc1ccc(Oc2ccccc2)cc1,outcome,[12],inactive
same,outcome,[2],inactive
same,outcome,[13],inactive
CCNc1nc(N)nc(Cl)n1,outcome,[1],inactive
COC(=O)c1ccccc1S(=O)(=O)NC(=O)Nc1nc(OC(F)F)cc(OC(F)F)n1,outcome,[18],inactive
same,outcome,[11],inactive
C=CCOC(Cn1ccnc1)c1ccc(Cl)cc1Cl (configuration not stated),outcome,[15],inactive
same,AC50,[13],9.22 µM (active)
CCCCCOC(=O)COc1cc(N2C(=O)C3=C(CCCC3)C2=O)c(F)cc1Cl,outcome,[17],inactive
same,outcome,[20],inactive
CCN(CC)C(=O)c1cccc(C)c1,outcome,[16],inactive
CN(C)C(=O)Nc1ccc(Cl)c(Cl)c1,outcome,[6],inactive
same,outcome,[14],inactive
c1ccc(Nc2ccccc2)cc1,outcome,[7],inactive
CSC(=O)c1cccc2nnsc12,outcome,[4],inactive
